HCMV inh: blocks human cytomegalovirus replication | activity change, negative = inhibition, % at 57.5 µM | 4.5% of 410,000 active | HFF cells, HCMV-luciferase reporter, 72 h; active compounds read low; in the data active means activity change below about -60%; inconclusive means no clear call, values can overlap the other calls; inactive means above about -39%
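After 16 h attachment at 37C, HFF cells received test compound and HCMV-luciferase (1 PFU/cell); reporter luminescence read 72 h later, data normalized against buffer-only and known inhibitor Salinomycin.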
Shiga inhibitor: blocks Shiga toxin action in Vero cells; 9.2% of 290,000 active; inhibition, % at 38.7 µM; Vero cells, Shiga toxin protein synthesis inhibition reporter; AID 2315; in the data active means inhibition mostly above about 28%, no sharp cut-off; inactive means mostly below about 43%
Pf growth 96h: P. falciparum growth inhibition at 96 hours | P. falciparum luciferase reporter growth, 96 h | Potency, µM (top dose mostly 28.7 µM), most hits filed as inhibitors | 6.9% of 320,000 active
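Erythrocytes infected with luciferase-expressing P. falciparum were dispensed at 2% hematocrit and 0.05% parasitemia (final), then incubated with compounds 96 hours at 37 C in 5% CO2. Luminescence after detection reagent addition reported growth.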
Pf growth 48h: inhibits P. falciparum growth in the first generation, 48 h; P. falciparum luciferase growth in erythrocytes, 48 h; Potency, µM (doses to about 28.7 µM), most hits filed as inhibitors; 5.9% of 310,000 active
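Growth was read as firefly luciferase luminescence after a 48 h, 37 C, 5% CO2 exposure of compounds to reporter-bearing P. falciparum cultures (0.1% parasitemia, 2% hematocrit final) in Albumax-supplemented RPMI 1640.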
Cycloheximide cs: counter-screen hit for Shiga toxin inhibitors, cycloheximide; cell reporter, cycloheximide protein synthesis inhibition counterscreen; max response, %; 12% of 300,000 active; AID 2314; in the data active means max response mostly above about 13%, no sharp cut-off; inactive means mostly below about 14%; further: read at 38.3 µM for the half of the compounds with a filed dose
A number is an active result; [ ] = another dose, or the depositor's remark. An excerpt weighted towards active compounds, which were near 20% of everything screened. Unless noted, the call rests on the fitted dose curve; in most records, active means well fitted inhibition curve with a large enough effect; inconclusive means small, poorly fitted or top-dose-only effect, or another doubt; inactive means no such curve, though single readings can be large or run the other way.

For COc1cccc(-c2nc(CS(=O)(=O)CC(=O)N3CCN(c4ccccc4)CC3)c(C)o2)c1 the results were HCMV inh inactive.
Cc1ccc(SCn2nnc3ccccc3c2=O)c(C)c1 was read as HCMV inh inconclusive, Shiga inhibitor 118, Pf growth 96h inactive, Pf growth 48h inactive and Cycloheximide cs 51.
`Cc1nc2c(ccc3nc(NC(=O)Cc4ccccc4)sc32)s1` gave HCMV inh inactive, Shiga inhibitor 36, Pf growth 96h inactive, Pf growth 48h inactive and Cycloheximide cs 36.
`Cc1ccc(-c2nn(-c3ccccc3)cc2C(=O)NCCCN2CCOCC2)cc1` gave HCMV inh inactive, Shiga inhibitor inactive, Pf growth 96h inactive, Pf growth 48h inactive and Cycloheximide cs 16.2.
Screening Clc1ccc(CCC(Cn2ccnc2)Sc2c(Cl)cccc2Cl)cc1 (centres undefined) returned HCMV inh inactive, Pf growth 96h 0.928µM and Pf growth 48h 1.47µM.
`O=C(OCc1cnc(Cl)s1)c1c(F)cccc1F` gave HCMV inh inconclusive, Shiga inhibitor inactive, Pf growth 96h inactive[1.15 µM], Pf growth 48h inactive and Cycloheximide cs inactive.
Screening CCCc1nnc(NC(=O)Nc2ccc(OC)cc2)s1 returned HCMV inh inactive, Shiga inhibitor inactive, Pf growth 96h inactive, Pf growth 48h inactive and Cycloheximide cs 24.
For COc1ccc(CNC(=O)c2cnn(-c3ccc(C)cc3)c2-n2cccc2)cc1OC the results were HCMV inh inactive.
COc1ccc(NC(=O)CSc2nnc(-c3cccnc3)s2)cc1 was read as HCMV inh inconclusive, Shiga inhibitor inactive, Pf growth 96h 6.6µM, Pf growth 48h inactive and Cycloheximide cs inactive.
For O=C(NCc1ccc(F)cc1)C(=O)c1cn(CC(=O)N2CCCC2)c2ccccc12 the results were HCMV inh inconclusive, Shiga inhibitor inactive, Pf growth 96h inconclusive, Pf growth 48h inconclusive and Cycloheximide cs inactive.
For COc1ccc(-c2[nH]ncc2CN2CCCO2)cc1F the results were HCMV inh inactive, Shiga inhibitor inactive, Pf growth 96h inactive, Pf growth 48h inactive and Cycloheximide cs inactive.
For CCCSc1ncc(Cl)c(C(=O)N(Cc2ccccc2)c2ccc(OC)cc2)n1 the results were HCMV inh -75.
COC1OC(COC(=O)c2ccccc2)C(OC(=O)c2ccccc2)C1OC(=O)c1ccccc1 (centres undefined) was read as HCMV inh inactive, Shiga inhibitor inactive, Pf growth 96h inconclusive, Pf growth 48h inconclusive and Cycloheximide cs inactive.
Cc1ccc(NC(=O)Cn2c(=O)c(C(F)(F)F)nc3ccccc32)cc1C was read as HCMV inh inactive.
For CCOc1ccc2nc(N3CCCC(C(=O)NCCc4ccc(OCC)c(OCC)c4)C3)sc2c1 (centres undefined) the results were HCMV inh inactive.
Screening O=C(c1ccccc1F)N1CCN(c2ccc([N+](=O)[O-])c(NCc3cccnc3)c2)CC1 returned HCMV inh inconclusive, Shiga inhibitor inactive, Pf growth 96h 10µM, Pf growth 48h inconclusive and Cycloheximide cs inactive.
`O=c1c2ccccc2nnn1CSc1nc2ccccc2[nH]1` gave HCMV inh inactive, Shiga inhibitor 77, Pf growth 96h inactive, Pf growth 48h inactive and Cycloheximide cs 43.
Screening O=C(NCc1ccc2c(c1)OCO2)c1nc(S(=O)(=O)Cc2ccccc2F)ncc1Cl returned HCMV inh -80.1, Shiga inhibitor inactive, Pf growth 96h inactive, Pf growth 48h inactive and Cycloheximide cs 25.7.
For CN(C)/C=N/c1c(C#N)cnn1-c1ccc(C(F)(F)F)cn1 the results were HCMV inh inactive, Shiga inhibitor inactive, Pf growth 96h inactive, Pf growth 48h inactive and Cycloheximide cs inactive.
CC(C)(C)c1ccc(CN(Cc2ccco2)c2cnc(S(C)(=O)=O)nc2C(=O)Nc2ccc(F)cc2)cc1 was read as HCMV inh inactive.
Screening Cc1ccc(S(=O)(=O)N2CCOCC2)cc1C(=O)N1CCCC1 returned HCMV inh inactive, Shiga inhibitor inactive, Pf growth 96h inactive, Pf growth 48h inactive and Cycloheximide cs inactive.
Screening COc1ccc(-c2cnnc(N/N=C/c3ccc(O)cc3)n2)cc1 returned HCMV inh -71, Shiga inhibitor inactive, Pf growth 96h inactive, Pf growth 48h inactive and Cycloheximide cs inactive.
Screening Cc1ccc(-c2nnc(Nc3ccc(CC(N)=O)cc3)c3ccccc23)cc1S(=O)(=O)NCCO returned HCMV inh inactive, Shiga inhibitor inactive, Pf growth 96h inactive, Pf growth 48h 6.6µM and Cycloheximide cs inactive.
`CCCCc1ccc(C(=O)N/C(=C\c2ccc(C)cc2)C(=O)NC2CCCCC2)cc1` gave HCMV inh inactive.
`CCc1cccc(OCC(=O)Nc2cc(S(=O)(=O)N3CCOCC3)ccc2N2CCCC2)c1` gave HCMV inh inactive, Shiga inhibitor inactive, Pf growth 96h 8.28µM, Pf growth 48h inconclusive and Cycloheximide cs inactive.
For O=C(CSCC(=O)Nc1cccc2ccccc12)Nc1cccc2ccccc12 the results were HCMV inh inactive, Shiga inhibitor inactive, Pf growth 96h inactive, Pf growth 48h inactive and Cycloheximide cs inactive.
O=C(Nc1ccc(OC(F)(F)F)cc1)C(NS(=O)(=O)c1cccc2nsnc12)c1ccccc1 (centres undefined) was read as HCMV inh inactive.
COc1cccc(CSc2nnc(-c3ccc(F)cc3)o2)c1 was read as HCMV inh inactive, Shiga inhibitor inactive, Pf growth 96h inconclusive, Pf growth 48h inactive and Cycloheximide cs 18.
Screening COc1cc(OC)cc(-n2nnnc2SCC(=O)Nc2nc3c(s2)CCCC3)c1 returned HCMV inh inactive, Shiga inhibitor inactive, Pf growth 48h inactive and Cycloheximide cs inactive.
Screening COc1ccccc1NC(=O)N(Cc1nnc2n1CCCCC2)c1ccc(F)cc1 returned HCMV inh inactive.
`O=C(NCCN1CCOCC1)c1cc2cc([N+](=O)[O-])ccc2s1` gave HCMV inh inactive, Shiga inhibitor inactive, Pf growth 96h inactive, Pf growth 48h inactive and Cycloheximide cs inactive.
Screening Cc1ccc2[nH]c3c(=O)n4c(nc3c2c1)SCC4 returned HCMV inh inactive, Shiga inhibitor inactive, Pf growth 96h inconclusive, Pf growth 48h inactive and Cycloheximide cs 24.
Screening COc1ccc(/C=N/NC(=O)c2cc(-c3ccc4c(c3)OCO4)n[nH]2)cc1OC returned HCMV inh inactive, Shiga inhibitor inactive, Pf growth 96h 11.7µM, Pf growth 48h inconclusive and Cycloheximide cs 28.7.
For Cc1sc2c(c1C)CN(C(C)(C)C)CN2C(=O)c1ccccc1 the results were HCMV inh inactive, Shiga inhibitor 91, Pf growth 96h inactive and Cycloheximide cs 38.
O=C(CSc1ccc(-c2ccccc2)nn1)N1CCCCC1 was read as HCMV inh inactive, Shiga inhibitor 72, Pf growth 96h inactive, Pf growth 48h inactive and Cycloheximide cs 31.
Screening CCC1c2ccc(C)n2CCN1C(=O)Nc1ccccc1OC (centres undefined) returned HCMV inh inactive, Shiga inhibitor 29, Pf growth 96h inactive, Pf growth 48h inconclusive and Cycloheximide cs 15.

From PubChem BioAssay
